Chlamy TAG: inducers of triacylglycerol accumulation in Chlamydomonas reinhardtii algae | Chlamydomonas reinhardtii TAG, Nile Red fluorescence, 72 h | actives 0.84% (n = 44,000) | calls only at 10 µM (by protocol); call rule not given here;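 further: hits raise Nile Red signal meaning more stored TAG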
Numbers without * were called inactive. This excerpt belongs to a sample that is enriched for hits.

O=C(Nc1ccc(O)c(-c2nc3ccccc3o2)c1)c1cccc([N+](=O)[O-])c1 was read as Chlamy TAG inactive.
Screening Cc1cccc(OCCN2CCOCC2)c1C returned Chlamy TAG inactive.
For COc1ccc(CN(C)C2CCCCC2)c(C)c1C the results were Chlamy TAG active.
For NC(=O)C1CCN(CC2CC3C=CC2C3)CC1 (stereo unspecified) the results were Chlamy TAG inactive.
For COc1ccc(CN2CCC(C(=O)N3CCN(c4cccc(C)c4C)CC3)CC2)cc1OC the results were Chlamy TAG inactive.
Screening Cc1ccccc1C(=O)N1CCN(c2ccc([N+](=O)[O-])c(NC(C)c3ccccc3)c2)CC1 (stereo unspecified) returned Chlamy TAG inactive.
For Cc1c(C(=O)Nc2ccc(F)c(Cl)c2)cccc1[N+](=O)[O-] the results were Chlamy TAG inactive.
`Cc1ccc(CNC(=O)C(=O)NCc2ccccc2Cl)cc1` gave Chlamy TAG inactive.
Screening C(=C\c1ccccc1)/CN1CCN(C2C3CC4CC(C3)CC2C4)CC1 (stereo unspecified) returned Chlamy TAG active.
`COc1ccccc1NC(=O)COc1ccccc1C(C)C` gave Chlamy TAG inactive.
Brc1ccc2ncnc(N3CCN(Cc4ccccc4)CC3)c2c1 was read as Chlamy TAG active.
COc1ccc(C(=O)Nc2ccc(NC(=O)c3cc4ccccc4o3)c(C)c2)cc1 was read as Chlamy TAG inactive.
Cc1ccc(NC(=O)CCC2CCCCC2)c([N+](=O)[O-])c1 was read as Chlamy TAG inactive.
O=C(c1ccc(F)cc1)N1CCN(CC2CC3C=CC2C3)CC1 (stereo unspecified) was read as Chlamy TAG inactive.

Source: PubChem (DiRusso Lab, Biochemistry Department, University of Nebraska)
